Source: paper PMC10313831, “ssDNA accessibility of Rad51 is regulated by orchestrating multiple RPA dynamics”

Each sequence was assayed against RPA (Rfa1-Rfa2-Rfa3) (Saccharomyces cerevisiae, UniProt P22336;P26754;P26755 1-621;1-273;1-122) (assay: EMSA; 10 nM RPA, 150 mM KCl; 20 mM Tris-HCl pH 7.5, 150 mM KCl (15 mM in Supp. Fig. 1b), 1 mM DTT, 100 ug/mL BSA, 5 nM ssDNA, 30 C 10 min; 4% native gel in 0.2x TBE; high values mean tight binding). Settings: protein: recombinant; copies: 1;1;1; label: 5'-32P; ssDNA.
RPA (Rfa1-Rfa2-Rfa3), sequence (P22336 whole entry, chain 1 of 3): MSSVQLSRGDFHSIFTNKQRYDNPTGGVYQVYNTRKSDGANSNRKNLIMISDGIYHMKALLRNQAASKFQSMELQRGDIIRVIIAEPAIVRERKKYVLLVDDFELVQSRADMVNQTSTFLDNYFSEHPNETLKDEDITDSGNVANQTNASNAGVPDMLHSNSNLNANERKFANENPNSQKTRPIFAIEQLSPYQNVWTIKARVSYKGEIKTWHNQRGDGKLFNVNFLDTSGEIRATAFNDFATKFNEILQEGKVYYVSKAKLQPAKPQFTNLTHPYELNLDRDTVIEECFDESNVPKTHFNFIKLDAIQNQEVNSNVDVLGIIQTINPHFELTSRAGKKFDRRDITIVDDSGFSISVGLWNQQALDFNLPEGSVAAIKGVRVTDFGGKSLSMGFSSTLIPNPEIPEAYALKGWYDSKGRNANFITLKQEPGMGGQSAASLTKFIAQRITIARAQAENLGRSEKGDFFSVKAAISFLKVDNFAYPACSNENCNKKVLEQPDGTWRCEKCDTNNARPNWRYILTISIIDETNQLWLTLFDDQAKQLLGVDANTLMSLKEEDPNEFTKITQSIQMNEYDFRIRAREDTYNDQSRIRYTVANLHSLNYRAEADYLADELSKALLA
RPA (Rfa1-Rfa2-Rfa3), sequence (P26754 whole entry, chain 2 of 3): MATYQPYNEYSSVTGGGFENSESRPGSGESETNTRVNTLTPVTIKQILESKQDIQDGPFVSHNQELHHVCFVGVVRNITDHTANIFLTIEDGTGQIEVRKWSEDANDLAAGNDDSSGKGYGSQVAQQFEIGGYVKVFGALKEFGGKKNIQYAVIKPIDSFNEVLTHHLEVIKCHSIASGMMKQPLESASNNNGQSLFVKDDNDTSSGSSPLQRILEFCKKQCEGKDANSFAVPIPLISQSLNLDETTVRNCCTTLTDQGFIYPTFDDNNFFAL
RPA (Rfa1-Rfa2-Rfa3), sequence (P26755 whole entry, chain 3 of 3): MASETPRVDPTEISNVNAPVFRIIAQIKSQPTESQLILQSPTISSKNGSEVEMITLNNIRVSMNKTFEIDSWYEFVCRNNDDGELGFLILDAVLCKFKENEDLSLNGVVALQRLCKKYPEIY

| Sequence | binding signal |
| --- | --- |
| TTTTTTTTTTTTTT | 3.33 ± 2.59 % bound |
| TTTTTTTTTTTTTTTTTT | 39.7 % bound |
| TTTTTTTTTT | 1.24 % bound |
